Bioassay records as filed in PubChem BioAssay.
DRD3 agonist: agonists of human D3 dopamine receptor; actives 0.58% (n = 410,000); P35462; D3R DiscoveRx beta-arrestin cells, luminescence, 90 min; max activation, %; in the data active = max activation above about 30%; note: 0% is about no effect
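Agonist mode: compounds and dopamine controls were applied to plated cells for 90 min at 37 degrees C after an overnight attachment at 1500 cells/well. Luminescent read-out followed 30 - 60 minutes at room temperature with DiscoveRx detection reagent.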
D1 agonist: agonists of human D1 dopamine receptor | P21728 | HEK293 T-REx D1 cells, calcium flux, agonist mode | AID 504660 | activation, % at 2 µM | actives 1% (n = 360,000); in the data active = activation above about 30%; note: 0% is about no effect
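Inducible HEK293 T-REx D1 cells, force-coupled to calcium signalling, were plated at 4000 cells/well with tetracycline and held overnight at 30 C. After no-wash calcium dye loading, compound-evoked calcium rise over 180 s flagged agonists.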
D1 antagonist: blocks dopamine activation of the human D1 receptor; AID 504652; HEK293 TREx D1 cells, calcium flux, dopamine EC80; hits give low values; P21728; activity change, negative = inhibition, % at 10 µM; actives 3.2% (n = 360,000); in the data active = activity change below about -30%; note: % is set by controls: 0 for no effect and ±100 for the full control effect
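Allosteric or orthosteric antagonism assessed as attenuation of the calcium response to EC80 dopamine, added 180 s after compound, in induced HEK293 Trex D1 cells loaded with no-wash calcium dye.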
D1 potentiator: human D1 dopamine receptor positive modulation | P21728 | HEK293 TREx D1 cells, calcium flux, dopamine EC20 potentiation | potentiation, % at 10 µM | actives 0.036% (n = 360,000); in the data active = potentiation above about 30%; note: 0% is about no effect
ERG Ets-DNA blk: inhibitors of human ERG Ets domain-DNA interaction. fluorescence polarization, His-ERG Ets domain / labelled DNA. actives 0.028% (n = 370,000). P11308. Potency, µM (series often up to 76.9 µM), for the others: top-dose FP activity, negative = inhibition, actives largely listed as inhibitors; active = well fitted inhibition curve with a large enough effect in the polarisation, with a control signal flat; inconclusive = small, poorly fitted or top-dose-only effect, or effect the other way, or a change in a side signal; inactive = no such curve, though single readings can be large or run the other way; the % refers to the polarisation;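 note: polarization taken with two DNA probes labelled with fluorescein and Texas red; potency is the fitted concentration of half-maximal effect; % of control where 0% means no effect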
Target sequence (P11308 whole entry, looked up, the tested form may be a part): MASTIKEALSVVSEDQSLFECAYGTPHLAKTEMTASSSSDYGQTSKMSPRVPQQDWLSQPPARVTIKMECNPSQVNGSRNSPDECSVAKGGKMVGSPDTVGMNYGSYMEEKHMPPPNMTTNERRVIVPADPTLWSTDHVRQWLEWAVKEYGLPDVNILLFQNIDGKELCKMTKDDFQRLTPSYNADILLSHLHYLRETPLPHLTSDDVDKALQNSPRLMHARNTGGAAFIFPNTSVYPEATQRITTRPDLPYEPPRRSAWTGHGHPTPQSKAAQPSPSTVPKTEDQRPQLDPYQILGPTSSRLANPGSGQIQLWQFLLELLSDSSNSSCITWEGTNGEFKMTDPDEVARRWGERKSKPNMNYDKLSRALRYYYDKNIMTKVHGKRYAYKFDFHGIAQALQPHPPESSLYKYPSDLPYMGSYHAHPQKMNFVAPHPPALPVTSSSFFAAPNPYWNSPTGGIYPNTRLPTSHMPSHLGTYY
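His-tagged ERG Ets domain (1 uM in the protein solution; 300mM KCl, 50mM Tris-HCl, 1mM EDTA, 1mM DTT, pH 7.5) received compound, then a probe mix of 5 nM fluorescein-DNA and 100nM Texas-615-DNA. Fluorescence polarization was read for both dyes.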
DRD3 antagonist: antagonists of human D3 dopamine receptor. D3R cells, DiscoveRx beta-arrestin luminescence, antagonist mode; hits give low values. max response, negative = inhibition, %. actives 2.5% (n = 360,000). AID 652054; in the data active = max response below about -50%; inconclusive = no clear call, values can overlap the other calls; note: % is set by controls: 0 for no effect and ±100 for the full control effect
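Cells plated overnight at 1500 cells/well, then exposed to library compounds with dopamine controls for 90 minutes at 37 degrees C. DiscoveRx reagent added for 30–60 minutes at room temperature; luminescence read, quantitative HTS format.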
Active calls of the source: *; ? = inconclusive; . = no result given. In the library only some 6.1% were active in any assay of this set; here they are far more common.

SMILES | DRD3 agonist | D1 agonist | D1 antagonist | D1 potentiator | ERG Ets-DNA blk | DRD3 antagonist
Cc1cccc(C)c1N(CC(=O)Nc1cc(Cl)ccc1Oc1ccccc1)S(C)(=O)=O | 0 | 1 | -2 | 6 | 2% | -54*
CCOCCn1ccc2c(OCC(=O)Nc3cc(C)cc(C)c3)cccc2c1=O | -1 | 1 | . | 1 | 0% | .
COCCNc1nc(-c2cc(C)n(CCc3ccc(OC)cc3)c2C)cs1 | -1 | 1 | -7 | -3 | 16% | 0
O=C(Cc1ccc(S(=O)(=O)N2CCCC2)s1)N1CCN(c2ccccc2)CC1 | 3 | 2 | -7 | -1 | 5% | -8
CN1CCN(C(=O)/C(=C\c2ccccc2)c2ccccc2)CC1 | 3 | 2 | 0 | 5 | -6% | -55*
C#CCSc1nc(Cc2ccc(Cl)cc2)nc2ccccc12 | 48* | 7 | 6 | 0 | -6% | 19
CCOC(=O)CS(=O)(=O)c1nc(-c2ccc(F)cc2)cc(C(F)(F)F)n1 | -23 | -5 | 9 | 4 | 12% | -64*
COc1ccccc1CNC(=O)C1CCN(Cc2nc(-c3cccc(Cl)c3)oc2C)CC1 | -6 | 34* | -1 | -6 | -5% | ?
COc1ccc(CN2CCCC(C(=O)N3CCCCC3)C2)cc1OC (stereo not given) | -18 | 2 | -11 | -4 | -6% | -4
CCOc1cccc(/C=N/N2C(C)CCCC2C)c1O (stereo not given) | 4 | 1 | 3 | -1 | -9% | 25
S=C(NCc1ccccc1)N1CCN(Cc2ccc3c(c2)OCO3)CC1 | -5 | 5 | -9 | -3 | -6% | 5
COc1cccc(N2CCN(C(C)C(=O)NC34CC5CC(CC(C5)C3)C4)CC2)c1 (stereo not given) | -22 | 3 | 11 | -1 | -1% | -53*
Cc1nn(C)c(C)c1/C=C1/SC(=S)NC1=O | 6 | 2 | 9 | 2 | 0% | -24
Cc1ccc(NC(=O)COC(=O)CCNS(=O)(=O)c2c(Cl)cccc2Cl)cc1 | -1 | . | . | . | -2% | 7
O=C(Nc1ccc(Br)cc1)Nc1ccccc1Cl | 2 | 11 | -41* | -3 | 20% | 34
CC1Cc2ccccc2N1C(=O)c1ccc(Br)o1 (stereo not given) | 1 | . | . | . | -1% | 11
CN1CC=C2C(C#N)=C(N)C(C#N)(C#N)C(c3cccc(Cl)c3Cl)C2C1 (stereo not given) | -1 | 13 | -24 | -4 | -5% | -25
CCS(=O)(=O)N1CCc2cc(C(=O)NCCc3ccccc3)ccc21 | -19 | 5 | -3 | -3 | -2% | .
Cc1sc2nc(SCCN(C)C)n(-c3ccccc3)c(=O)c2c1-c1ccc(F)cc1 | -15 | 4 | 26 | . | -2% | -69*
Cc1ccc(CC(=O)Nc2cccc([N+](=O)[O-])c2)cc1 | 0 | 8 | -20 | -2 | 8% | -5
CC1=C(CO)C(=O)OC([C@@H](C)C2CC[C@H]3C4C[C@H]5O[C@]56[C@@H](O)C=CC(=O)[C@]6(C)C4CC[C@]23C)C1 (stereo not given in full) | -67 | 1 | -21 | -2 | 1% | -136*
Cc1ccc(C2NC(=O)NC3=C2CCc2ccccc23)cc1 (stereo not given) | 1 | 0 | -60* | -2 | -1% | -86*
CC(=O)N1CCOc2ccc(S(=O)(=O)NCc3ccc(F)cc3)cc21 | -6 | 2 | 3 | -7 | -6% | 14
S=C1NCCc2ccc(Cl)cc2C1c1ccccc1Cl (stereo not given) | -2 | -1 | -9 | -4 | 2% | -71*
COc1ccc(CNC(=O)c2ccc(S(=O)(=O)N3CCOCC3)cc2)cc1 | -6 | 3 | -18 | 4 | -7% | 9
SMILES | DRD3 agonist | D1 agonist | D1 antagonist | D1 potentiator | ERG Ets-DNA blk | DRD3 antagonist
Cn1c2ccccc2c2cnn(CC(=O)NCCCN3CCN(c4ccccc4F)CC3)c(=O)c21 | 11 | 10 | -63* | -5 | -6% | -90*
CN(C)/C(=N\S(=O)(=O)c1ccccc1)c1ccc([N+](=O)[O-])cc1 | 1 | 7 | 20 | -10 | -2% | -28
O=C(CSc1nc2ccccc2c(=O)n1Cc1ccco1)NCc1ccco1 | 5 | 0 | -18 | -6 | . | 9
CCOc1ccc(NC(=O)CN(C)C(=O)CCCc2c[nH]c3ccccc23)cc1OCC | 2 | 2 | 17 | -3 | 14% | -2
CSCCC(NC(=O)c1cccc([N+](=O)[O-])c1)c1nc2ccccc2[nH]1 (stereo not given) | -26 | 0 | -1 | -5 | 4% | -53*
O=[N+]([O-])c1cccc(-c2ccc(/C=N/Nc3nc(N4CCCCC4)nc(N4CCCCC4)n3)o2)c1 | 52* | 5 | 3 | 1 | -5% | 108
Cc1ccc(C)c(OCC(O)CN2CCC(C)CC2)c1C (stereo not given) | -14 | 1 | -30 | -5 | 9% | ?
O=C(N/N=C\c1c(O)ccc2ccccc12)c1cncc(Br)c1 | 30 | 314* | -21 | 5 | 5% | 8
CC(C)(C)OC(=O)NCCCC[C@H](NC(=O)c1nc[nH]c1C(=O)NC1CCN(C(=O)OC(C)(C)C)CC1)C(=O)OC(C)(C)C | 15 | 2 | 29 | -5 | -14% | 55
O=C(NNC(=S)Nc1cccc(C(F)(F)F)c1)c1ccccc1Cl | 2 | 14 | -21 | -6 | 1% | 6
CC(OC(=O)Cc1coc2cc3c(cc12)CCC3)C(=O)NC(N)=O (stereo not given) | -1 | 3 | 17 | -1 | 9% | -6
CCCCn1c(N)c(N(CCOC)C(=O)c2cccc(S(=O)(=O)N3CCCCCC3)c2)c(=O)[nH]c1=O | 7 | 0 | 3 | -5 | -1% | 5
CC(C)C[C@H]1CNC(=S)N1CC1CCN(CCC23CC4CC(CC(C4)C2)C3)CC1 | -45 | . | . | . | 12% | -72*
CC(C)NS(=O)(=O)c1ccc(NC(=O)C(C)Oc2ccc(C(=O)c3ccccc3)cc2)cc1 (stereo not given) | -13 | 136* | -16 | 3 | 3% | -54*
CCCCn1cc(S(=O)(=O)c2ccc(OC)cc2)c(=O)c2cc(F)c(F)cc21 | -1 | -1 | -39* | 0 | 0% | .
Cn1c(NCc2cccc(Br)c2)nc2ccccc21 | -13 | 5 | 8 | -1 | -1% | -58*
O=C(Nc1ccc(Cl)cc1)Nc1nnc(-c2ccncc2)s1 | 49* | 12 | -7 | 2 | 7% | 27
O=C1/C(=C\c2ccco2)SC(=S)N1c1ccc(O)cc1 | -3 | 3 | -31* | -2 | 6% | -26
CCC(C)NC(=O)c1cccc(NC(=O)c2nsc3ccccc23)c1 (stereo not given) | -5 | 2 | -21 | -3 | 5% | .
Cc1ccc(Nc2cc(C)nn2-c2nc(C)cc(=O)[nH]2)cc1 | 0 | -1 | 6 | -1 | 5% | -67*
COc1ccc(C(CC(=O)Nc2cc(Cl)c(OC)cc2OC)N2Cc3ccccc3C2=O)cc1 (stereo not given) | 47* | 5 | 2 | 0 | 5% | .
CCN(CCn1cccn1)Cc1ccccc1OCC(O)CN1CCc2ccccc2C1 (stereo not given) | -20 | 5 | -27 | -8 | 6% | -58*
Cc1ccccc1C(=O)NNC(=O)CSc1nnc(-c2ccncc2)n1-c1ccccc1 | 0 | 2 | 2 | -7 | 4% | -16
CSc1ccc(C(=O)N2CCc3ccc(NC(=O)c4ccccn4)cc3C2)cc1 | 0 | 7 | -4 | 2 | 3% | 6
